KB-3-1 cytotox – qHTS assay for MDR1-selective chemotherapeutics: Primary screen using the parental adenocarcinoma cell KB-3-1; AID 1347075, 2019; KB-3-1 viability, CellTiter-Glo ATP luminescence, 72 h; hit rate 1.4% among 400,000; Potency, µM (doses to about 46.1 µM), usual class: cytotoxic; further: nearly all actives have a fitted effect of over 60% in size
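Cytotoxicity in the drug-sensitive parental line KB-3-1 was scored as loss of CellTiter-Glo luminescence following 72 h incubation with compound. Values come from curve fitting of normalized concentration-response data.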
ATXN2 expr inh – Primary qHTS for Inhibitors of ATXN expression; HEK-293 ATXN2-luciferase reporter, luminescence, 24 h; Potency, µM (highest dose often 57 µM), hits mostly inhibitors; hit rate 0.72% among 360,000; further: nearly all actives have a fitted effect of over 55% in size
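ATXN2-luciferase reporter cells (luciferase flanked by upstream and downstream ATXN2 gene portions) were treated 24 h at 37 °C with compounds at up to 57 uM. SteadyGlo luminescence gave expression; GF-AFC fluorescence gave viability.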
KB-V1 cytotox – qHTS assay for MDR1-selective chemotherapeutics: Primary screen using the drug-selected MDR subline cells KB-V1. Potency, µM (top dose mostly 46.1 µM), actives largely listed as cytotoxic. hit rate 3.4% among 400,000. AID 1347076, 2019. KB-V1 MDR cells viability, CellTiter-Glo, 72 h; further: nearly all actives have a fitted effect of over 60% in size
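Compound-treated KB-V1 multidrug-resistant cells, 72 h, 37 degrees C; viability by CellTiter-Glo. Fitted qHTS curves give the values.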
HT1080NT lethal – qHTS for induction of synthetic lethality in tumor cells producing 2HG: qHTS for the HT-1080-NT fibrosarcoma cell line; AID 686970, 2013; HT-1080-NT fibrosarcoma viability, CellTiter-Glo ATP luminescence, 48 h; hit rate 1.6% among 360,000; Potency, µM (highest dose often 46.1 µM), most hits filed as cytotoxic;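 further: NT is the 2HG producing partner of a matched IDH1 knockdown line; nearly all actives have a fitted effect of over 55% in size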
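750 cells/well, RPMI + 5% FBS; 2 h settle, compound pin-transfer, 48 h at 37 degrees C. CellTiter-Glo 10 min RT, luminescence. Normalized to DMSO and media-only wells.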
HT1080 IDH1KD tx – qHTS for induction of synthetic lethality in tumor cells producing 2HG: qHTS for the HT-1080-IDH1KD cell line | HT-1080 IDH1 knockdown viability, ATP luminescence, 48 h | AID 686971, 2013 | hit rate 2% among 360,000 | Potency, µM (top dose mostly 46.1 µM), actives largely listed as cytotoxic
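Cytotoxicity counter-line: IDH1KD HT-1080, 48 h, CellTiter-Glo. Curves classed by r2, magnitude and activity.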
S2 tox – Viability Counterscreen for Primary qHTS for Inhibitors of ATXN expression. S2 cells (HEK-293 line with an ATXN2-luciferase reporter) viability, CellTiter-Fluor protease fluorescence, 24 h. Potency, µM (top dose mostly 56.7 µM), actives largely listed as cytotoxic. hit rate 0.49% among 400,000; further: nearly all actives have a fitted effect of over 40% in size
A number is an active result. Sampled rows, rich in hits. Any-hit rate of the full collection: about 6.2%. The call rests on the fitted dose curve; in most records, active means well fitted curve in the direction sought with a large enough effect; inconclusive means small, poorly fitted or top-dose-only effect, or another doubt; inactive means no such curve, though single readings can be large; an effect the other way counts as inactive or inconclusive.

`CCc1nnc(NC(=O)C2CCCN(c3nc4ccccc4s3)C2)s1` (stereo not given) gave KB-3-1 cytotox inactive, ATXN2 expr inh inactive, KB-V1 cytotox 14.6µM, HT1080NT lethal inactive, HT1080 IDH1KD tx inactive and S2 tox inactive.
`CC(C)CC1C(=O)N(Cc2cn(CCC3OCCO3)nn2)CCS(=O)(=O)N1Cc1ccc(-c2ccc(Cl)c(Cl)c2)cc1` (stereo not given) gave KB-3-1 cytotox inactive, ATXN2 expr inh inconclusive, KB-V1 cytotox inactive, HT1080NT lethal inconclusive and HT1080 IDH1KD tx inconclusive.
Screening CC(=O)C1=CCC(c2ccccc2F)N(S(=O)(=O)c2ccc(C)cc2)C1 (stereo not given) returned KB-3-1 cytotox inactive, ATXN2 expr inh inactive, KB-V1 cytotox inactive, HT1080NT lethal inconclusive, HT1080 IDH1KD tx inconclusive and S2 tox inconclusive.
For Cc1c(NC(=O)c2ccc(OC(C)C)cc2)cccc1-c1nc2ncccc2o1 the results were KB-3-1 cytotox inactive, ATXN2 expr inh inactive, KB-V1 cytotox inactive and S2 tox inactive.
CCc1ccc(C2C(C(=O)Nc3ccccc3OC)=C(C)Nc3nc(SCc4ccccc4)nn32)cc1 (stereo not given) was read as KB-3-1 cytotox inactive, ATXN2 expr inh inactive, KB-V1 cytotox inactive and S2 tox inactive.
COc1ccc(NC(=O)c2c(F)cccc2F)cc1S(=O)(=O)Nc1ccc(Br)cc1 was read as KB-3-1 cytotox inactive, ATXN2 expr inh inactive, KB-V1 cytotox 10.3µM, HT1080NT lethal inactive, HT1080 IDH1KD tx inactive and S2 tox inconclusive.
O=C(c1ccc(N2CCCCC2)c([N+](=O)[O-])c1)N1CCOCC1 was read as KB-3-1 cytotox inactive, ATXN2 expr inh inactive, KB-V1 cytotox inconclusive, HT1080NT lethal inactive, HT1080 IDH1KD tx inactive and S2 tox inactive.
COc1cc(NC(=O)CCl)ccc(=O)c1 was read as KB-3-1 cytotox inactive, KB-V1 cytotox inconclusive, HT1080NT lethal 21µM, HT1080 IDH1KD tx 23µM and S2 tox inconclusive.
Screening N=c1c2c(-c3ccccc3)c(-c3ccccc3)oc2ncn1CCCN1CCOCC1 returned KB-3-1 cytotox inconclusive, ATXN2 expr inh inconclusive, KB-V1 cytotox 23µM, HT1080NT lethal inactive, HT1080 IDH1KD tx inactive and S2 tox inconclusive.
For CCOc1sc2nc(C)n(CC(=O)Nc3cccc(C)c3)c(=O)c2c1C the results were KB-3-1 cytotox inactive, ATXN2 expr inh inactive, KB-V1 cytotox inactive and S2 tox inactive.
COc1cccc(CNC(=S)Nc2ccc3c(c2)c(=O)n(C)n3Cc2ccc(F)cc2)c1 was read as KB-3-1 cytotox inactive, ATXN2 expr inh inactive, KB-V1 cytotox inactive, HT1080NT lethal inconclusive, HT1080 IDH1KD tx inactive and S2 tox inactive.
Screening Cc1cc(S(=O)(=O)N2CCCCC2CCNC(=O)C(=O)NCC2CCCO2)ccc1F (stereo not given) returned KB-3-1 cytotox inactive, ATXN2 expr inh inactive, KB-V1 cytotox 2.6µM, HT1080NT lethal inactive, HT1080 IDH1KD tx inactive and S2 tox inactive.
CC(C)Cn1cc(NC(=O)NCc2ccccc2Cl)c2ccccc2c1=O was read as KB-3-1 cytotox inactive, ATXN2 expr inh inactive, KB-V1 cytotox inactive and S2 tox inactive.
Screening COc1ccc(CNC(=O)CSc2nnc3c(n2)[nH]c2ccc(C)cc23)cc1 returned KB-3-1 cytotox inactive, ATXN2 expr inh inactive, KB-V1 cytotox inactive, HT1080NT lethal inactive, HT1080 IDH1KD tx inactive and S2 tox inactive.
`COc1ccc(-c2ccc(CCC(=O)O)n2-c2ccccc2O)cc1` gave KB-3-1 cytotox inconclusive, ATXN2 expr inh inactive, KB-V1 cytotox inactive, HT1080NT lethal inconclusive, HT1080 IDH1KD tx inconclusive and S2 tox inconclusive.
COc1ccccc1-c1cc(C(=O)Nc2cc(C)n(Cc3ccc(Cl)cc3)n2)no1 was read as KB-3-1 cytotox inactive, ATXN2 expr inh inconclusive, KB-V1 cytotox inactive, HT1080NT lethal inactive and HT1080 IDH1KD tx inactive.
For CCC1CCCCN1C(=O)c1cc(-c2ccc(Cl)c(Cl)c2)on1 (stereo not given) the results were KB-3-1 cytotox inactive, ATXN2 expr inh inactive, KB-V1 cytotox 20.6µM, HT1080NT lethal inactive, HT1080 IDH1KD tx inactive and S2 tox inactive.
NC(=O)c1oc2ccccc2c1NC(=O)c1ccc([N+](=O)[O-])o1 was read as KB-3-1 cytotox 3.7µM, ATXN2 expr inh inconclusive, KB-V1 cytotox 7.3µM, HT1080NT lethal 1.5µM, HT1080 IDH1KD tx 2.1µM and S2 tox inconclusive.
`O=C(CC(O)(c1ccccc1)c1ccccc1)Nc1ccccn1` gave KB-3-1 cytotox inactive, ATXN2 expr inh inactive, KB-V1 cytotox 15µM, HT1080NT lethal inactive, HT1080 IDH1KD tx inactive and S2 tox inconclusive.
Screening CN1CCN(c2nc(Nc3ccc(F)cc3)nc(Nc3ccc(F)cc3)n2)CC1 returned KB-3-1 cytotox inactive, ATXN2 expr inh 25µM, KB-V1 cytotox inactive, HT1080NT lethal inconclusive, HT1080 IDH1KD tx inconclusive and S2 tox inconclusive.
`O=C1NC(c2ccc(Cl)cc2)Nc2ccccc21` (stereo not given) gave KB-3-1 cytotox inactive, ATXN2 expr inh inactive, KB-V1 cytotox inactive, HT1080NT lethal inactive, HT1080 IDH1KD tx inactive and S2 tox inactive.
CC(=O)Nc1nonc1-c1nnc(SCC(=O)Nc2ccc(C)c(Cl)c2)n1C was read as KB-3-1 cytotox inactive, ATXN2 expr inh inactive, KB-V1 cytotox inactive and S2 tox inactive.
`COc1cc2c(c(OC)c1OC)-c1ccc(OC)c(=O)cc1[C@@H](N(C)CC#CCO)CC2` gave KB-3-1 cytotox 0.052µM, ATXN2 expr inh inactive, KB-V1 cytotox inconclusive, HT1080NT lethal 0.0073µM, HT1080 IDH1KD tx 0.16µM and S2 tox inconclusive.
Screening COc1ccc(-n2cc(CNCCc3nc(C)cc(C)n3)c(-c3ccccc3Cl)n2)cc1 returned KB-3-1 cytotox inactive, ATXN2 expr inh inactive, KB-V1 cytotox inconclusive, HT1080NT lethal 16µM, HT1080 IDH1KD tx 16µM and S2 tox inconclusive.
CCCCc1c(-c2ccccc2OC)ncn1CCc1ccccc1 was read as KB-3-1 cytotox inconclusive, ATXN2 expr inh inconclusive, KB-V1 cytotox 12µM, HT1080NT lethal 18µM, HT1080 IDH1KD tx 21µM and S2 tox inconclusive.
`COc1ccc(-c2noc(CSc3nnc(CCc4ccccc4)n3-c3ccccc3)n2)cc1OC` gave KB-3-1 cytotox inactive, ATXN2 expr inh inactive, KB-V1 cytotox 23µM, HT1080NT lethal inconclusive, HT1080 IDH1KD tx inconclusive and S2 tox inconclusive.
